Here are results for 37 compounds from PubChem BioAssay (NCATS).

Each structure is given as a SMILES string. Records with an inconclusive call do not appear. A number with no mark means an inactive call. Active and inactive are the calls of the source. The call rests on the fitted dose curve; in most records, active means well fitted inhibition curve with a large enough effect; inconclusive means small, poorly fitted or top-dose-only effect; inactive means no such curve, though single readings can be large or run the other way.
On the % scale 0 is the no-effect control and ±100 the full control effect; potency means the concentration at half of the fitted maximal effect.

The test in a line: Primary qHTS for inhibitors of nuclear receptor binding SET domain protein 2 (NSD2) in an RCH-ACV wild type WT cells (2C) (AID 1645877). Further: nearly all actives have a fitted effect of over 70% in size. The following applies: RCH-ACV (leukaemia line) NSD2 WT (2C) viability, CellTiter-Glo, 72 h; series mostly up to 44.9 µM; activity change, negative = cell killing: at the top concentration.
As for `CC1(C)CCC(C)(C)c2cc(C#Cc3ccc(C(=O)O)cc3)ccc21`, the “activity change, negative = cell killing” value was -31.8%.
On the same count and under the same terms, the value for `O=c1[nH]c2ccccc2n1CCN1CCN(c2cccc(C(F)(F)F)c2)CC1` was -16.4%.
Still for that read-out and setting: as for `COc1ccccc1-c1ccc(-c2cn(C(=O)N3CCCCC3Cc3ccccc3)nn2)cc1` (configuration not stated), the figure is -27.6%.
For `C=C1C(=O)OC2CC(C)C(CCC(C)O)=CCC12` (configuration not stated), the Potency was 16.3 µM (active).
Take `CC(=O)O[C@H]1CC[C@]2(C)[C@H]3CC[C@]4(C)Oc5oc(C)cc(=O)c5C[C@H]4[C@]3(C)CC[C@H]2C1(C)C`: the Potency was 7.09 µM (active).
Same read-out and setting: the value for `O=C(NCC1(c2nc(-c3ccccc3)cs2)CCOCC1)c1cccc(-c2noc(C(F)(F)F)n2)c1` was 25.8 µM (active).
Still for that read-out and setting: as for `COC1=CC(=O)O/C1=C(/OC)[C@@H]1O[C@H]1c1ccccc1`, the figure is 18.3 µM (active).
With `CC(C)(O)C1Cc2c(ccc(C(=O)CCc3ccccc3)c2O)O1` (configuration not stated), the “activity change, negative = cell killing” value is -40%.
In the case of `Cn1c(SCC(=O)N2CCC[C@H]2C(=O)Nc2ccccc2-c2ccccc2)nc2ccccc21`, the “activity change, negative = cell killing” value is -20.9%.
`CN1CCN(C(=O)CN[C@@H]2C[C@H]2c2ccc(OCc3ccccc3)cc2)CC1`: the Potency is 20.5 µM (active).
Turning to `C[C@H]1CC[C@@]2(OC1)O[C@H]1CC3[C@@H]4CC[C@@H]5C[C@@H](O[C@@H]6O[C@H](CO)[C@@H](O[C@@H]7O[C@H](CO[C@@H]8OC[C@@H](O)[C@H](O)[C@H]8O)[C@@H](O[C@@H]8O[C@H](CO)[C@H](O)[C@H](O)[C@H]8O)[C@H](O)[C@H]7O)[C@H](O)[C@H]6O)CC[C@]5(C)C4CC[C@]3(C)[C@H]1[C@@H]2C` (some centres not stated), the Potency was 3.46 µM (active).
For `CS/C=C/C(=O)O[C@@H]1CCC2=CC(=O)C(=C(C)C)C[C@]2(C)[C@H]1C`, the Potency is 11.3 µM (active).
In the case of `O=C(O)c1ccc(N2C(=O)/C(=C/c3ccc(-c4ccc([N+](=O)[O-])cc4)o3)C=C2c2ccccc2)cc1`, the “activity change, negative = cell killing” value is -36%.
As for `COc1cc(OC)c(NC(=O)c2ccc(Cc3cc4c(cc3C)C(C)(C)CCC4(C)C)o2)c(OC)c1`, the Potency was 23 µM (active).
Turning to `C/C=C(/C=C(C)/C=C/C=C/C=C(\C)C(=O)C12OC1C(O)(CCO)NC2=O)C(=O)OC` (configuration not stated), the Potency is 7.96 µM (active).
On the same count and under the same terms, the value for `C=C1C(OC2OC(CO)C(O)C(O)C2O)CC2C(C)(C)C(O)CCC2(C)C1CC/C(C)=C\COC(=O)CC(=O)O` (configuration not stated) was 4.83 µM (active); that for `C=C1C(=O)OC2C3=C(C)C(=O)CC3C(C)CC(O)C12` (configuration not stated) was 14.5 µM (active).
As for `CC1OC2OC(=O)C3(C)CC4C5(CO5)C5=CC(=O)OC(C)(C)C5=CC(=O)C4(C)C(C1=O)C23` (configuration not stated), the Potency was 8.93 µM (active).
For the compound `CN1CCN(c2ccc(-c3cccc(CN4CCOCC4)c3)cc2NC(=O)c2c[nH]c(=O)cc2C(F)(F)F)CC1`, the “activity change, negative = cell killing” value was -22.9%.
Turning to `CC[C@H](C)/C=C(C)/C=C/C1=CC2=C(Cl)C(=O)[C@](C)(O)[C@H](OC(C)=O)[C@H]2CO1`, the Potency is 10.1 µM (active).
The same measure, in the same setting: as for `COc1ccccc1C(=O)Nc1cc2c(cc1N1CCCC1)n(C)c(=O)n2C`, the figure is 23.5 µM (active).
As to `CC(C)(CO)c1cc2cc(NC(=O)C3(c4ccc5c(c4)OC(F)(F)O5)CC3)c(F)cc2n1CC(O)CO` (configuration not stated), the “activity change, negative = cell killing” value is -20.6%.
For `CC(=O)c1c(C)cc2cccc(O)c2c1O[C@@H]1O[C@H](CO)[C@@H](O)[C@H](O)[C@H]1O`, the Potency is 12.7 µM (active).
For the compound `CC1CCC(=O)CC(SCC(O)C(=O)O)CCC(=O)O1` (configuration not stated), the “activity change, negative = cell killing” value is -48.2%.
On to `COc1ccc(NC(=O)C2C[C@H](C)CC[C@H]2C(C)C)cc1` (some centres not stated), for which the “activity change, negative = cell killing” value was -18.8%.
As for `CC(O)C(C)n1ncn(-c2ccc(N3CCN(c4ccc(OCC5COC(Cn6cncn6)(c6ccc(Cl)cc6Cl)O5)cc4)CC3)cc2)c1=O` (configuration not stated), the “activity change, negative = cell killing” value was -16.9%.
As to `C=C1C(=O)O[C@@H]2[C@H]3C(C)=CC(=O)C3=C(C)[C@@H](OC(=O)/C(C)=C\C)[C@H](O)[C@@H]12`, the Potency was 3.58 µM (active).
The same measure, in the same setting: as for `CO[C@H]1C[C@@H]2CC[C@@H](C)[C@@](O)(O2)C(=O)C(=O)N2CCCC[C@H]2C(=O)O[C@H]([C@@H](C)C[C@@H]2CC[C@@H](O)[C@H](OC)C2)CC(=O)[C@H](C)/C=C(\C)[C@@H](O)[C@@H](OC)C(=O)[C@H](C)C[C@H](C)/C=C/C=C/C=C/1C`, the figure is 25.8 µM (active); as for `CO[C@H]1O[C@@H]2O[C@@]3(C)CCC4[C@H](C)CCC([C@H]1C)[C@]42OO3` (some centres not stated), 6.49 µM (active); as for `C=C1CCCC2(C)CCC(C(C)(C)OC3OC(C)C(O)C(O)C3OC(=O)/C(C)=C\C)CC12` (configuration not stated), 10 µM (active).
In the case of `CC(=O)O[C@H]1[C@@]2(O)C[C@H](C)[C@H](OC(=O)c3ccccc3)[C@@H]2[C@@H](OC(=O)CO)[C@]2(OC(C)=O)C[C@H]3C(=O)C(C)(C)C[C@@H]3[C@@]1(C)[C@H]2OC(C)=O`, the “activity change, negative = cell killing” value is -20.5% [at 17.3 µM].
For `CCC(C)C(=O)Oc1cc(C)ccc1C1(COC(=O)C(C)C)CO1` (configuration not stated), the Potency is 5.67 µM (active).
`C[C@@H]1O[C@@H](O[C@H]2CC[C@@]3(C)C(CC[C@]4(C)C3CC=C3[C@@H]5CC(C)(C)CC[C@]5(C(=O)O[C@@H]5O[C@H](CO)[C@@H](O)[C@H](O)[C@H]5O)CC[C@]34C)[C@]2(C)CO)[C@H](O)[C@H](O[C@@H]2O[C@H](CO)[C@@H](O)[C@H](O)[C@H]2O)[C@H]1O` (some centres not stated): the Potency is 3.46 µM (active).
Still for that read-out and setting: as for `CC(C)=CCc1cc2c(cc1O)OC[C@H]1c3ccc(O)cc3O[C@@H]21`, the figure is 14.2 µM (active); as for `CCC(C)(OC(C)=O)C(=O)O[C@H]1[C@H](OC(C)=O)[C@]2(CO)[C@H](O)[C@H](O)[C@]3(C)C(=CCC4[C@@]5(C)CC[C@H](O[C@@H]6O[C@H](C(=O)O)[C@@H](O)[C@H](O[C@@H]7OC[C@H](O)[C@H](O[C@@H]8OC[C@H](O)[C@H](O)[C@H]8O)[C@H]7O)[C@H]6O[C@@H]6O[C@H](CO)[C@@H](O)[C@H](O)[C@H]6O)C(C)(C)C5CC[C@]43C)[C@@H]2CC1(C)C` (some centres not stated), 2.44 µM (active); as for `Nc1nc(O)c(C2=C3C(=Nc4ccccc43)C(=O)NCC2)[nH]1`, 16.3 µM (active).
As for `C=C1/C(=C/C=C2\CCC[C@]3(C)[C@@H]([C@H](C)/C=C/[C@@H](C)C(C)C)CC[C@@H]23)C[C@@H](O)C[C@@H]1O`, the Potency is 14.5 µM (active).
